One sequence from paper PMC7862700, “An all-to-all approach to the identification of sequence-specific readers for epigenetic DNA modifications on cytosine” can be followed below.

Assay in all cases: DAPPL (digital affinity profiling via proximity ligation, sequencing); 10 mM Tris-HCl pH 7.5, 50 mM NaCl, 1 mM DTT, 4% glycerol, room temperature, 30 min; GST-TFs on glutathione beads, 16-mer random dsDNA library, 0.1% formaldehyde crosslink after washing; high values mean tight binding
One test addresses T1, FLI1 (Homo sapiens, UniProt Q01543 1-452).
T1 sequence: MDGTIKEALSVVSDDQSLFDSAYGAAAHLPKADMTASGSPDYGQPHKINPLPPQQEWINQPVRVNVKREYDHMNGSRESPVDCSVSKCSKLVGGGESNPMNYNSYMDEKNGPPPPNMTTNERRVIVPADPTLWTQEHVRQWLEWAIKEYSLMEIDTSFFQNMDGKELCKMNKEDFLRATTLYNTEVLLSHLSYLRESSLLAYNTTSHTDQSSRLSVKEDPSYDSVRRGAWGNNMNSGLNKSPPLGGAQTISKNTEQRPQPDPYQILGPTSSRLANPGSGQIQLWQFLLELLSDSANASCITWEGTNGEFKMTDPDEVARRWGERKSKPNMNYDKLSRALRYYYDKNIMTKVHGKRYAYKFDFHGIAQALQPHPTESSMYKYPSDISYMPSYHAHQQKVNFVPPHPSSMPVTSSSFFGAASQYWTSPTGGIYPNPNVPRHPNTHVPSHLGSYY
The conditions noted are these: protein: recombinant; tags: N-terminal GST; dsDNA, one strand shown. Put shortly: (§1)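 Binding signal is given per hexamer as its read frequency for a factor divided by its frequency in the tag-only sample. GST-fused human transcription factors were expressed in yeast, captured on glutathione beads, barcoded with DNA and pooled with that sample, then incubated with 200 nmole of a 16-mer random double-stranded DNA library in Tris/NaCl/DTT/glycerol buffer for 30 min at room temperature. The pools were then washed, crosslinked, proximity-ligated, amplified by PCR and sequenced on an Illumina NextSeq500.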

A further test concerns the target T2, ELK1 (Homo sapiens, UniProt P19419 1-428).
T2 sequence: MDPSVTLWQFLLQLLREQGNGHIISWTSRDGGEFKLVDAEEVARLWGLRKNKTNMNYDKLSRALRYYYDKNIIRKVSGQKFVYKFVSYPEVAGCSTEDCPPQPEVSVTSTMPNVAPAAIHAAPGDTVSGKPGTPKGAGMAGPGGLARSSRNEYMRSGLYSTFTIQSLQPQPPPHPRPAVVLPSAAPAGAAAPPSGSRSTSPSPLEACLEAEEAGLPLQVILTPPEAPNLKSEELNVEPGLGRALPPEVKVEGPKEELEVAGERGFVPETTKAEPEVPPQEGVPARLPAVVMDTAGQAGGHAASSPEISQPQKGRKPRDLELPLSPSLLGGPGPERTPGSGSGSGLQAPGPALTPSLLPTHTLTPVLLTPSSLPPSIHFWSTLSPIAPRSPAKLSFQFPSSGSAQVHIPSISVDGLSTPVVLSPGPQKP
The conditions noted are these: protein: recombinant; tags: N-terminal GST; dsDNA, one strand shown. Put shortly:
as §1

The next test has as its target T3, GABPA (Homo sapiens, UniProt Q06546 1-454).
T3 sequence: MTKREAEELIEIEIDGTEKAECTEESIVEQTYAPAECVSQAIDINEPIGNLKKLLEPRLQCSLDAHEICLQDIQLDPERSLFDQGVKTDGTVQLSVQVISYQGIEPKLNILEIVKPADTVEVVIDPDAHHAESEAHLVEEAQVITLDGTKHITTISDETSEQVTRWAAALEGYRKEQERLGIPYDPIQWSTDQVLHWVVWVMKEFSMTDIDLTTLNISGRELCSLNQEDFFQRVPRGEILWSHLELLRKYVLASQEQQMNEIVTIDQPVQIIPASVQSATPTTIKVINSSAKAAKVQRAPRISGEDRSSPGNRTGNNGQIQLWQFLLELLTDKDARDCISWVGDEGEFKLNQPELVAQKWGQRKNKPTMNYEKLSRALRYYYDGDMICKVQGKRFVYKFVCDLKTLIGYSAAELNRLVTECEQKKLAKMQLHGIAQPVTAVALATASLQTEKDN
The conditions noted are these: protein: recombinant; tags: N-terminal GST; dsDNA, one strand shown. The procedure, abridged:
as §1

The target in the next test is T4, ERG (Homo sapiens, UniProt P11308 1-479).
T4 sequence: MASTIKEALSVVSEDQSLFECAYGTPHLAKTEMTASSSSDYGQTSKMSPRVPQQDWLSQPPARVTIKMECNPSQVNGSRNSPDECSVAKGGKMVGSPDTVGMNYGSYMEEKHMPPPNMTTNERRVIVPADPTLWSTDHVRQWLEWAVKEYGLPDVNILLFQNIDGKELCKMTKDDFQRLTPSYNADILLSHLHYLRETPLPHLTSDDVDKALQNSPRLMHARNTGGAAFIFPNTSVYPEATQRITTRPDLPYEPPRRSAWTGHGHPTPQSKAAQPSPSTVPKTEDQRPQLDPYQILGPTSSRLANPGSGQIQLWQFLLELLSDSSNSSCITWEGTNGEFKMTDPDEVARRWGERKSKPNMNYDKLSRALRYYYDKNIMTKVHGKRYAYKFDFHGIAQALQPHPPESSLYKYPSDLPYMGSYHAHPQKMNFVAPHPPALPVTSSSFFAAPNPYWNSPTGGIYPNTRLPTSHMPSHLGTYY
To be noted: protein: recombinant; tags: N-terminal GST; dsDNA, one strand shown. Put shortly: as §1

The target in the next test is ELF1 (Homo sapiens, UniProt P32519 1-619). To be noted: protein: recombinant; tags: N-terminal GST; dsDNA, one strand shown. Put shortly: as §1
Another test has as its target T5, EHF (Homo sapiens, UniProt Q9NZC4 1-300).
T5 sequence: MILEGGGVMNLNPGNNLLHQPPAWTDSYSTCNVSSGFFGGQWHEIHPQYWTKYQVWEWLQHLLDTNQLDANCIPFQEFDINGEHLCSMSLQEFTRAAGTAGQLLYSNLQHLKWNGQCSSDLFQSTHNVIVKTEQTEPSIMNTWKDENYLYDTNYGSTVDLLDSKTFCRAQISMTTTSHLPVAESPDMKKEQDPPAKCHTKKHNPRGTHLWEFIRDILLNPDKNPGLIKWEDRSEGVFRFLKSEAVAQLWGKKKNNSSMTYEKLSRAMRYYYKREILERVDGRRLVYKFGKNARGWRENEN
The conditions noted are these: protein: recombinant; tags: N-terminal GST; dsDNA, one strand shown. The procedure, abridged:
as §1

The next test deals with SPI1 (Homo sapiens, UniProt P17947 1-270). To be noted: protein: recombinant; tags: N-terminal GST; dsDNA, one strand shown. The procedure, abridged:
as §1

The next test deals with SPIB (Homo sapiens, UniProt Q01892 1-262). The conditions noted are these: protein: recombinant; tags: N-terminal GST; dsDNA, one strand shown. The procedure, abridged: as §1
The target in a further test is T6, ELK3 (Homo sapiens, UniProt P41970 1-407).
T6 sequence: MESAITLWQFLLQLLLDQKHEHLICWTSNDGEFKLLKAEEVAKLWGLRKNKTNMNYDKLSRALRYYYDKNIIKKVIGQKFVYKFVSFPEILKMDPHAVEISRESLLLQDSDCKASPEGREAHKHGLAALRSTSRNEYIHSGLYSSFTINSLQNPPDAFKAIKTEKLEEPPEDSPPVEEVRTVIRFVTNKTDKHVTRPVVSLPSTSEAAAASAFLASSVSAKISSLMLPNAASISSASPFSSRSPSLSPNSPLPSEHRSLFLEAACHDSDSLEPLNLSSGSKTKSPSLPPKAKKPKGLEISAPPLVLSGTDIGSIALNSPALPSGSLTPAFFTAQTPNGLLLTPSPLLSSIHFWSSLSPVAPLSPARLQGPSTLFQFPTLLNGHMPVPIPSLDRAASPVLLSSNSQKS
The conditions noted are these: protein: recombinant; tags: N-terminal GST; dsDNA, one strand shown. The procedure, abridged:
as §1

Another test concerns the target T7, FEV (Homo sapiens, UniProt Q99581 1-238).
T7 sequence: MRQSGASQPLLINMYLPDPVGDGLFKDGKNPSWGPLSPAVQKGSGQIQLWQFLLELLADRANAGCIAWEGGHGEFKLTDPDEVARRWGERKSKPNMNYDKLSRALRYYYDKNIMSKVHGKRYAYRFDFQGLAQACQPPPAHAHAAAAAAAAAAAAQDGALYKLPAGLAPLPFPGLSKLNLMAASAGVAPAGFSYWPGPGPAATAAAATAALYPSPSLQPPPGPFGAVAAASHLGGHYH
The conditions noted are these: protein: recombinant; tags: N-terminal GST; dsDNA, one strand shown. The procedure, abridged: as §1

The target of the next test is ETV5 (Homo sapiens, UniProt P41161 1-510). To be noted: protein: recombinant; tags: N-terminal GST; dsDNA, one strand shown. Put shortly: as §1
The target of the next test is HSF1 (Homo sapiens, UniProt Q00613 1-529). The conditions noted are these: protein: recombinant; tags: N-terminal GST; chain copies: 3; dsDNA, one strand shown. The procedure, abridged: as §1
A further test has as its target ELF4 (Homo sapiens, UniProt Q99607 1-663). The conditions noted are these: protein: recombinant; tags: N-terminal GST; dsDNA, one strand shown. Put shortly: as §1
The next test concerns the target T8, ELK4 (Homo sapiens, UniProt P28324-2 1-405).
T8 sequence: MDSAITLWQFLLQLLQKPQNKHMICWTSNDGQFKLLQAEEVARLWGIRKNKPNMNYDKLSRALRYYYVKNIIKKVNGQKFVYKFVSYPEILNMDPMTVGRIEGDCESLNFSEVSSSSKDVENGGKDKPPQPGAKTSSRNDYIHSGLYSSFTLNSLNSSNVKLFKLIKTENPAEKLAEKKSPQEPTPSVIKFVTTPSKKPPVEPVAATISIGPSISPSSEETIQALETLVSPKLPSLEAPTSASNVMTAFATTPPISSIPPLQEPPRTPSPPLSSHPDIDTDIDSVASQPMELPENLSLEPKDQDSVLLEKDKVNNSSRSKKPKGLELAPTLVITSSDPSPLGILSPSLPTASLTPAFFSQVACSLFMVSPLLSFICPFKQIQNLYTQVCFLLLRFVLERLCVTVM
The conditions noted are these: protein: recombinant; tags: N-terminal GST; dsDNA, one strand shown. Put shortly:
as §1

The target of another test is T9, ETV2 (Homo sapiens, UniProt O00321 1-342).
T9 sequence: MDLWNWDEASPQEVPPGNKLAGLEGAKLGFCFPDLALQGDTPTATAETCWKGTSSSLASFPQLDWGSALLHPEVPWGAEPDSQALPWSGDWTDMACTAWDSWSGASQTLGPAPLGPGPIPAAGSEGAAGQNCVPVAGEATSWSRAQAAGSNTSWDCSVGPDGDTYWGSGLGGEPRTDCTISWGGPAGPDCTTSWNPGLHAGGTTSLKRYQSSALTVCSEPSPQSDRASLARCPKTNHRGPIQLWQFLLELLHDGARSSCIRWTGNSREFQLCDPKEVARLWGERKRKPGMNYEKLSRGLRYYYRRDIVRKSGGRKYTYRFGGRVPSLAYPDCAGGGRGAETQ
To be noted: protein: recombinant; tags: N-terminal GST; dsDNA, one strand shown. The procedure, abridged:
as §1

The next test addresses T10, ELF3 (Homo sapiens, UniProt P78545 1-371).
T10 sequence: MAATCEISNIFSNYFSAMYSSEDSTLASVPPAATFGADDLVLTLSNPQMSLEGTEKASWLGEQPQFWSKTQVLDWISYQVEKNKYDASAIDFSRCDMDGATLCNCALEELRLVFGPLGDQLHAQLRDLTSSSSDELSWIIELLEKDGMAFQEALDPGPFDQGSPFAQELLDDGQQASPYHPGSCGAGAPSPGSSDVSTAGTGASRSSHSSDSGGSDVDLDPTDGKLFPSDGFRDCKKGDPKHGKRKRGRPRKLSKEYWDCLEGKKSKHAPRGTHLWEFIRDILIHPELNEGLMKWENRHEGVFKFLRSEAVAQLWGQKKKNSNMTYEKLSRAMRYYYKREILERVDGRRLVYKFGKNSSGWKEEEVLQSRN
To be noted: protein: recombinant; tags: N-terminal GST; dsDNA, one strand shown. Put shortly:
as §1

For another test, the target named is ETV1 (Homo sapiens, UniProt P50549 1-477). The conditions noted are these: protein: recombinant; tags: N-terminal GST; dsDNA, one strand shown. Put shortly:
as §1

Sequence of ETV5 (P41161 whole entry): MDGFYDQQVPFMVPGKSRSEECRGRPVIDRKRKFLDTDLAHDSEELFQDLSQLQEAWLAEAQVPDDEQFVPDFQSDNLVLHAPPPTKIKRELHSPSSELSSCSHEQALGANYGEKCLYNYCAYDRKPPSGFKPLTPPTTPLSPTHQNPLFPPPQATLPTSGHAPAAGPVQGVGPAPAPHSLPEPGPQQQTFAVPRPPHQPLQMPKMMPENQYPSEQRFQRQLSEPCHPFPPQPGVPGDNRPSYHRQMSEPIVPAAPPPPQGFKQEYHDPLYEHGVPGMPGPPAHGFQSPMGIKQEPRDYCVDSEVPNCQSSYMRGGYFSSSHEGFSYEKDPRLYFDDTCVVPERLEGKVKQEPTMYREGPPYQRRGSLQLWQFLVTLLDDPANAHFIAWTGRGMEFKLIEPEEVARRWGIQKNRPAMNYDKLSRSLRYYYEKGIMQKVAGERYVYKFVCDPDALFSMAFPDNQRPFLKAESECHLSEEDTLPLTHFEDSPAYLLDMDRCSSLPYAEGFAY
Sequence of ETV1 (P50549 whole entry): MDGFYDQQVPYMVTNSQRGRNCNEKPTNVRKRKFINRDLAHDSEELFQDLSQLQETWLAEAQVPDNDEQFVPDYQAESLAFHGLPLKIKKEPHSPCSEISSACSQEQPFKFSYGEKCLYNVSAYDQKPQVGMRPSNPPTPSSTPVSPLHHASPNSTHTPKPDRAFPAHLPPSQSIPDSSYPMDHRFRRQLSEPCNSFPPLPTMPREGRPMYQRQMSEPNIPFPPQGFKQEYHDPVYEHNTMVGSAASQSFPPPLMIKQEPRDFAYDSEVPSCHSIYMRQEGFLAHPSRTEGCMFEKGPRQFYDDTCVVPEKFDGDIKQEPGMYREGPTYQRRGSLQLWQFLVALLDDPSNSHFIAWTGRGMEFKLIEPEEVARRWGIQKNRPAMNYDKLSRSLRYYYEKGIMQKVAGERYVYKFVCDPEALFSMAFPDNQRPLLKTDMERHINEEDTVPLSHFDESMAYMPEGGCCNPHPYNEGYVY
Sequence of ELF1 (P32519 whole entry): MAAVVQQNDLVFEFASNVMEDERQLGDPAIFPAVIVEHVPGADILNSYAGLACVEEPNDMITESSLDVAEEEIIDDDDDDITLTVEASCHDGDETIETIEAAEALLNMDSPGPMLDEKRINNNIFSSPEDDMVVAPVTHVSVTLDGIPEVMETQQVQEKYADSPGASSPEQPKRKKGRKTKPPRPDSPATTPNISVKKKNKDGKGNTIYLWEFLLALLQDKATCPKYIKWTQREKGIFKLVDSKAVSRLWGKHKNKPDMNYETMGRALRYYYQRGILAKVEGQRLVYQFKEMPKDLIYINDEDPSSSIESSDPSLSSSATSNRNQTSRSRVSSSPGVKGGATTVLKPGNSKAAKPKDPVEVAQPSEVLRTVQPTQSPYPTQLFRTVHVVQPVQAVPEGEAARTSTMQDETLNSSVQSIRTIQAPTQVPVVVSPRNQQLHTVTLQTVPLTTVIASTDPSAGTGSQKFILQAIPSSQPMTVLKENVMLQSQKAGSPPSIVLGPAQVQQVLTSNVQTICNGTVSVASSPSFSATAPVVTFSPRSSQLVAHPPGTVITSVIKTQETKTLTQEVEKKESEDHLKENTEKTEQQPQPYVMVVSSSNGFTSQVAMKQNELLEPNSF
Sequence of HSF1 (Q00613 whole entry): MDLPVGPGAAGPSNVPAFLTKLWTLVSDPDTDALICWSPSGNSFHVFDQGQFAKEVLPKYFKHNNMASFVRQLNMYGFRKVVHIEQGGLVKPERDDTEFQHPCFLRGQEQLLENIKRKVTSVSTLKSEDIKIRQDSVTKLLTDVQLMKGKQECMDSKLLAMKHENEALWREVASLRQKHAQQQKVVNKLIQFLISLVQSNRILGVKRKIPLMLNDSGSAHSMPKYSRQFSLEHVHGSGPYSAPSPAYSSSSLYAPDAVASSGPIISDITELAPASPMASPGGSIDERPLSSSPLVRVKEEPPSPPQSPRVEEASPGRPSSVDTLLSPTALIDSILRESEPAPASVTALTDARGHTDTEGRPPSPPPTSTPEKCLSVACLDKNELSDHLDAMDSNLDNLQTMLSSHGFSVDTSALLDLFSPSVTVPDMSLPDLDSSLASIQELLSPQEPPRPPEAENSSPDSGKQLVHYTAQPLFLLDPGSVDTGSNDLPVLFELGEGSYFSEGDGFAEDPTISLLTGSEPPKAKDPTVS
Sequence of SPIB (Q01892 whole entry): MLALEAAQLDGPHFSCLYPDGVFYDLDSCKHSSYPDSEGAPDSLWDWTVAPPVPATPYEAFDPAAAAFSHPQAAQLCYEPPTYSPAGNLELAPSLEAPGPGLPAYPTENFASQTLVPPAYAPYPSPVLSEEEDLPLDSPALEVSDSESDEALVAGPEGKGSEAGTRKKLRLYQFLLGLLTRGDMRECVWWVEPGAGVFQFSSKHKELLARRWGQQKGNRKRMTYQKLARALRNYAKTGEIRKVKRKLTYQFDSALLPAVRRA
Sequence of ELF4 (Q99607 whole entry): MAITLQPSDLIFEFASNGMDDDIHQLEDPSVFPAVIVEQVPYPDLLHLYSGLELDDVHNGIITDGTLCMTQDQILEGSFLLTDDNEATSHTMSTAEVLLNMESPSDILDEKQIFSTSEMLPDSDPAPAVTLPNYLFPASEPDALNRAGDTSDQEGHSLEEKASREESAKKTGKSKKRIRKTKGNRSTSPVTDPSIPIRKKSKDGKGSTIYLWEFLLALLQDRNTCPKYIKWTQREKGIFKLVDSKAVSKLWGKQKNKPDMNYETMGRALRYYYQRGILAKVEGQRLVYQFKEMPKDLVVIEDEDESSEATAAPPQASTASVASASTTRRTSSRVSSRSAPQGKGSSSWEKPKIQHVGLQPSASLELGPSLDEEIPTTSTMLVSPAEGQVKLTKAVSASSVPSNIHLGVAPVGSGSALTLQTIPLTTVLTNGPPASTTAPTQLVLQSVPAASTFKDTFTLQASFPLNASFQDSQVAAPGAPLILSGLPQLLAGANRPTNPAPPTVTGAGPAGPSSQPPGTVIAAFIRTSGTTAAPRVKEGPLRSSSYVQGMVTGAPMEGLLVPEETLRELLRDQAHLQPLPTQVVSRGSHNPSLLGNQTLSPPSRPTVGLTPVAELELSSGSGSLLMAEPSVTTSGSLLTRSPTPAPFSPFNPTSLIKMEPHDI

As to GCATTC, the binding signal with FLI1 was 1.15 fold enrichment (6-mer frequency, TF over GST control); with ELK1 it was 1.16 fold enrichment (6-mer frequency, TF over GST control); with GABPA, 1.18 fold enrichment (6-mer frequency, TF over GST control); with ERG, 1.12 fold enrichment (6-mer frequency, TF over GST control); with ELF1, 1.13 fold enrichment (6-mer frequency, TF over GST control); with EHF it was 1.07 fold enrichment (6-mer frequency, TF over GST control). The binding signal was 1.15 fold enrichment (6-mer frequency, TF over GST control) with SPI1; 1.12 fold enrichment (6-mer frequency, TF over GST control) with SPIB; 1.03 fold enrichment (6-mer frequency, TF over GST control) with ELK3; 1.08 fold enrichment (6-mer frequency, TF over GST control) with FEV; 1.1 fold enrichment (6-mer frequency, TF over GST control) with ETV5; 1.17 fold enrichment (6-mer frequency, TF over GST control) with HSF1. In addition, the binding signal with ELF4 is 1.1 fold enrichment (6-mer frequency, TF over GST control); with ELK4 it was 1.05 fold enrichment (6-mer frequency, TF over GST control); with ETV2 it was 1.09 fold enrichment (6-mer frequency, TF over GST control); with ELF3, 1.11 fold enrichment (6-mer frequency, TF over GST control); in the test with ETV1 it was 1.24 fold enrichment (6-mer frequency, TF over GST control).
